We go through eleven compounds from PubChem BioAssay (Tox21).

Several values for one entry are separate records, joined by “and”; a condition that tells them apart may be missing. Equal values may be shown once. Records with an inconclusive call do not appear. Some structures have more than one record in an assay (separate samples or runs), and their calls can disagree. Activity calls are given as the source filed them. Unless noted, the call rests on the fitted dose curve; in most records, active means well fitted curve in the direction sought with a large enough effect in the repeat runs; inconclusive means weak or mixed curves; inactive means no such curve, though single readings can be large; an effect the other way counts as inactive or inconclusive.

A short description of test [1]: qHTS assay to identify small molecule antagonists of the estrogen receptor alpha (ER-alpha) signaling pathway using the BG1 cell line in the presence of 0.1 nM 17-beta-estradiol - cell viability counter screen (AID 1259241). Further: nearly all actives have a fitted effect of over 40% in size. Put shortly: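 The cell line endogenously expresses full-length ER-alpha and carries four EREs driving luciferase. Cells are cultured 5 days hormone-free, treated 22 hr with compounds and 0.1 nM estradiol, then viability is read by fluorescence.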
Background: Quantitative high-throughput screening tests each substance at several concentrations.

The nature of test [2]: qHTS assay to identify small molecule antagonists of the androgen receptor (AR) signaling pathway using the MDA cell line in the presence of 0.5 nM R1881 - cell viability counter screen (AID 1259242). Further: nearly all actives have a fitted effect of over 45% in size. Further: potency means the concentration at half of the fitted maximal effect. Put shortly:
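R1881 at 0.5 nM final stimulated MDA-kb2 cells during 16 hr compound treatment at 37C. Cytotoxicity read: CellTiter-Fluor fluorescence after 30 min.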

A short description of test [3]: qHTS assay to identify small molecule phospholipidosis (PLD) inducers (AID 1259344; active means well fitted curve in the direction sought with a large enough effect; an effect the other way counts as inactive or inconclusive). Put shortly:
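HepG2 cells, 900/well, treated with compound plus LipidTOX Red for 24 h at 37 C; amiodarone positive and DMSO negative controls. Fixed with paraformaldehyde/Hoechst, then high-content imaging scored LipidTOX pit count and integrated intensity per well and per cell.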

Test [4] in a line: qHTS assay to identify small molecule HDAC inhibitors (AID 1259364).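 Further: wild-type HCT-116 cells with endogenous class I/II HDAC activity; top concentration of the series differs between compounds; nearly all actives have a fitted effect of over 45% in size.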 Put shortly: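 Relative class I and II HDAC activity is taken from the luminogenic signal in HCT-116 cells, with compound exposure 2 hr and reagent development 30 min at room temperature.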
Test [5] can be described thus: qHTS assay to identify small molecule HDAC inhibitors - cell viability counter screen (AID 1259365). Further: series mostly up to about 92 µM; nearly all actives have a fitted effect of over 50% in size. A digest of the protocol:
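Viability readout: CellTiter-Glo luminescence. Wild-type HCT-116 cells, 2hr compound treatment following overnight attachment at 37 C.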

Test [6] can be described thus: qHTS assay to identify small molecule agonists of the sonic hedgehog signaling (Shh) pathway - cell viability counter screen (AID 1259366). Further: nearly all actives have a fitted effect of over 50% in size. A digest of the protocol:
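Viability measured fluorometrically (CellTiter-Fluor, 1hr, 37C) in 3T3 Gli1-Luc reporter cells after 23hr compound exposure within a 24hr incubation at 37C/5% CO2.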

A short description of test [7]: qHTS assay to identify small molecule antagonists of the sonic hedgehog signaling (Shh) pathway - cell viability counter screen (AID 1259367). Further: nearly all actives have a fitted effect of over 55% in size. Further: potency means the concentration at half of the fitted maximal effect. A digest of the protocol:
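NIH/3T3-derived Gli1-Luc reporter cells, 2,000/well, plated 4 hr before compound addition, then stimulated with conditioned medium for 24 hr at 37C. Viability measured in the same wells by CellTiter-Fluor fluorescence, reagent added at 23 hr for 1 hr.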

A short description of test [8]: qHTS assay to identify small molecule agonists of the sonic hedgehog signaling (Shh) pathway (AID 1259368; calls by dose curve;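 further: NIH/3T3-derived 3T3Gli1-Luc cells carrying a stable Gli1-driven firefly luciferase reporter; series mostly up to about 92 µM; nearly all actives have a fitted effect of over 15% in size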). Put shortly:
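Mouse fibroblast (NIH/3T3) reporter cells with stably integrated Gli1-Luc were treated 24 hr with compound; firefly luciferase luminescence served as the read-out.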

A short description of test [9]: qHTS assay to identify small molecule antagonists of the sonic hedgehog signaling (Shh) pathway (AID 1259369; calls by dose curve; further: nearly all actives have a fitted effect of over 45% in size; further: potency means the concentration at half of the fitted maximal effect). Put shortly:
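Conditioned medium drives Shh signalling in 3T3Gli1-Luc cells; compounds in DMSO co-applied, 24hr at 37 C, then luciferase luminescence.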

A short description of test [10]: qHTS assay to identify small molecule agonists of the androgen receptor (AR) signaling pathway in the presence of an antagonist - cell viability counter screen (AID 1259379). Further: nearly all actives have a fitted effect of over 25% in size. Further: potency means the concentration at half of the fitted maximal effect. Put shortly: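 A CellTiter-Fluor read-out measured viability of MDA-kb2 reporter cells (MMTV promoter with AR and GR response elements). Treatment: nilutamide 3.0uM final with compounds at 15 concentrations, 16 hr, 37C, 0% CO2.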

Test [11] can be described thus: qHTS assay to identify small molecule agonists of the estrogen receptor beta (ER-beta) signaling pathway - cell viability counter screen (AID 1259380). Further: nearly all actives have a fitted effect of over 30% in size. Further: potency means the concentration at half of the fitted maximal effect. A digest of the protocol:
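Cells used were ER-beta-UAS-bla HEK293T in medium with 2% charcoal-stripped FBS. They were treated for 16 hr at 37C. Viability came from CellTiter-Glo luminescence.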

The nature of test [12]: qHTS assay to identify small molecule antagonists of the estrogen receptor beta (ER-beta) signaling pathway - cell viability counter screen (AID 1259382). Further: series mostly up to about 92 µM; nearly all actives have a fitted effect of over 55% in size. A digest of the protocol:
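Agonist-stimulated (1nM E2) ER-beta-UAS-bla HEK293T cells are incubated with library compounds for 16 hr at 37C. Cell viability is then assessed in the reporter-assay wells by adding CellTiter-Glo and reading luminescence after 30 min.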

Test [13] in a line: qHTS assay to identify small molecule agonists or antagonists of the thyroid stimulating hormone receptor (TSHR) signaling pathway - wild type cell line counter screen (AID 1259384; calls by dose curve). Put shortly: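 Wild-type Hek293 cells, 800/well, 18 h at 37C, then compound with Ro20-1724 for 30 min RT. cAMP by HTRF (cAMP-d2/anti-cAMP cryptate), 1 h RT, fluorescence read. 15 concentrations, triplicates.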

Test [14] deals with Thyrotropin receptor (Homo sapiens) (UniProt P16473). In words: qHTS assay to identify small molecule antagonists of the thyroid stimulating hormone receptor (TSHR) signaling pathway (AID 1259385; calls by dose curve; further: nearly all actives have a fitted effect of over 20% in size). Put shortly:
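TSHR-HEK293 cells (800/well) plated 18 h, then compounds with Ro20-1724 and TSH at 1.5 ng/mL final, 30 min at room temperature. cAMP quantified by HTRF (cAMP-d2/anti-cAMP-cryptate, 1 h); 15 concentrations in triplicate.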

Test [15] in a line: qHTS assay to identify small molecule agonists of the estrogen receptor alpha (ER-alpha) signaling pathway in the presence of an antagonist - cell viability counter screen (AID 1259386).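 Further: cells exposed to compounds for 22 h at 37 °C before the viability read; nearly all actives have a fitted effect of over 30% in size.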 Further: potency means the concentration at half of the fitted maximal effect. Put shortly:
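ICI-182,780 at 10.0nM final accompanies the compound titration (15 concentrations, 22hr, 37C) on VM7Luc4E2 cells. The CellTiter-Fluor fluorescence readout runs in the same wells as the luciferase assay.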

In test [16] the target is Estrogen receptor beta (Homo sapiens) (UniProt Q92731). Put plainly: qHTS assay to identify small molecule agonists of the estrogen receptor beta (ER-beta) signaling pathway (AID 1259377; active means well fitted activation curve with a large enough effect in the signal ratio in the repeat runs, not every such curve was filed as active; the % refers to the signal ratio). Put shortly: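 A UAS-controlled beta-lactamase reporter in ER-beta-UAS-bla HEK293T cells reports receptor activation. Compounds act for 16 hr at 37C in 2% charcoal-stripped serum, and a FRET substrate is read by fluorescence after 2 hours.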

Test [17] shares this target. In words: qHTS assay to identify small molecule antagonists of the estrogen receptor beta (ER-beta) signaling pathway (AID 1259378; active means well fitted inhibition curve with a large enough effect in the signal ratio in the repeat runs, not every such curve was filed as active; the % refers to the signal ratio). Put shortly: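 ER-beta-UAS-bla HEK293T cells in 2% charcoal-stripped FBS medium treated with compound plus 1nM final 17-beta-estradiol for 16 hr at 37C. Beta-lactamase reporter read by FRET substrate fluorescence after 2 hours at room temperature.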

Test [18] addresses Androgen receptor (Homo sapiens) (UniProt P10275). In words: qHTS assay to identify small molecule antagonists of the androgen receptor (AR) signaling pathway using the MDA cell line in the presence of 0.5 nM R1881 (AID 1259243). Further: nearly all actives have a fitted effect of over 50% in size. A digest of the protocol:
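We exposed MDA-kb2 cells to compounds under 0.5 nM R1881 stimulation for 16 hr at 37C and quantified MMTV-driven luciferase by luminescence.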

Test [19] has as its target Estrogen receptor (Homo sapiens) (UniProt P03372). In words: qHTS assay to identify small molecule antagonists of the estrogen receptor alpha (ER-alpha) signaling pathway using the BG1 cell line in the presence of 0.1 nM 17-beta-estradiol (AID 1259244). Further: nearly all actives have a fitted effect of over 50% in size. Further: potency means the concentration at half of the fitted maximal effect. Put shortly:
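VM7Luc4E2; 4xERE-luciferase; 0.1 nM E2 final; 22 h co-incubation, 37C; ONE-Glo luminescence after 30 min at room temperature.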

Test [20] has the same target. Put plainly: qHTS assay to identify small molecule agonists of the estrogen receptor alpha (ER-alpha) signaling pathway in the presence of an antagonist (AID 1259383; calls by dose curve; further: top concentration of the series differs between compounds; nearly all actives have a fitted effect of over 15% in size). A digest of the protocol: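 Using VM7Luc4E2 cells seeded 24hr before treatment, antagonist ICI-182,780 (10.0nM final) was added, followed by compounds at 15 concentrations. Plates incubated 22hr; ONE-Glo luminescence quantified reporter activity.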

Estrogen receptor beta (Homo sapiens), sequence (Q92731 whole entry, looked up): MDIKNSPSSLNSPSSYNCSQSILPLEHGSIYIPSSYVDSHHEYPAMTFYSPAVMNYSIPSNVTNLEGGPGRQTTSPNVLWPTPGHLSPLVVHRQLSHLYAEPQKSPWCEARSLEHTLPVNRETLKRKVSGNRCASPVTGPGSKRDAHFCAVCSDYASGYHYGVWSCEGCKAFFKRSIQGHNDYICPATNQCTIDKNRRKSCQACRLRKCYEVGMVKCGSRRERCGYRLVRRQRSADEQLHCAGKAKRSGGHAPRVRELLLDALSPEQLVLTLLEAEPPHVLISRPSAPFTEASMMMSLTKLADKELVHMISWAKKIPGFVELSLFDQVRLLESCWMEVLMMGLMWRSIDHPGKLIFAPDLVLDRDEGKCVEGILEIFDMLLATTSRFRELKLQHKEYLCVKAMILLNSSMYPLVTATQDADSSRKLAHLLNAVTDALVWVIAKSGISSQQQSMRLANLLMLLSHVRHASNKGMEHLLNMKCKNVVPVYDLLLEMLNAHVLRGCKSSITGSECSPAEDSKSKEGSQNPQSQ
Estrogen receptor (Homo sapiens), sequence (P03372 whole entry, looked up): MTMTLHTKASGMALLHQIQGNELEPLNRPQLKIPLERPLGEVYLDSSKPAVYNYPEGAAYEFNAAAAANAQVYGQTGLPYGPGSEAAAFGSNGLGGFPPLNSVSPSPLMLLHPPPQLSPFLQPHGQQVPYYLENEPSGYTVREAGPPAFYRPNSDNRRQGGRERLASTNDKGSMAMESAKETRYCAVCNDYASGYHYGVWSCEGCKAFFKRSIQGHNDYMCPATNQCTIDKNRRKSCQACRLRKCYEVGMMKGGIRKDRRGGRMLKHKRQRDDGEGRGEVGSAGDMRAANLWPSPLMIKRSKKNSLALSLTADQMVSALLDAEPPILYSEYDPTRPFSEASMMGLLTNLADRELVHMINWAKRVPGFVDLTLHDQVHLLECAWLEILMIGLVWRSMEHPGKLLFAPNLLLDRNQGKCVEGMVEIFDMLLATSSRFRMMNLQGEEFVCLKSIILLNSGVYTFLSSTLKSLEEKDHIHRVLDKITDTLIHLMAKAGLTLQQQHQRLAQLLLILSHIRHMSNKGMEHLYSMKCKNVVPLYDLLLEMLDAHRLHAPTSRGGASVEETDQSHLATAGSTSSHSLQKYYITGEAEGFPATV
Androgen receptor (Homo sapiens), sequence (P10275 whole entry, looked up): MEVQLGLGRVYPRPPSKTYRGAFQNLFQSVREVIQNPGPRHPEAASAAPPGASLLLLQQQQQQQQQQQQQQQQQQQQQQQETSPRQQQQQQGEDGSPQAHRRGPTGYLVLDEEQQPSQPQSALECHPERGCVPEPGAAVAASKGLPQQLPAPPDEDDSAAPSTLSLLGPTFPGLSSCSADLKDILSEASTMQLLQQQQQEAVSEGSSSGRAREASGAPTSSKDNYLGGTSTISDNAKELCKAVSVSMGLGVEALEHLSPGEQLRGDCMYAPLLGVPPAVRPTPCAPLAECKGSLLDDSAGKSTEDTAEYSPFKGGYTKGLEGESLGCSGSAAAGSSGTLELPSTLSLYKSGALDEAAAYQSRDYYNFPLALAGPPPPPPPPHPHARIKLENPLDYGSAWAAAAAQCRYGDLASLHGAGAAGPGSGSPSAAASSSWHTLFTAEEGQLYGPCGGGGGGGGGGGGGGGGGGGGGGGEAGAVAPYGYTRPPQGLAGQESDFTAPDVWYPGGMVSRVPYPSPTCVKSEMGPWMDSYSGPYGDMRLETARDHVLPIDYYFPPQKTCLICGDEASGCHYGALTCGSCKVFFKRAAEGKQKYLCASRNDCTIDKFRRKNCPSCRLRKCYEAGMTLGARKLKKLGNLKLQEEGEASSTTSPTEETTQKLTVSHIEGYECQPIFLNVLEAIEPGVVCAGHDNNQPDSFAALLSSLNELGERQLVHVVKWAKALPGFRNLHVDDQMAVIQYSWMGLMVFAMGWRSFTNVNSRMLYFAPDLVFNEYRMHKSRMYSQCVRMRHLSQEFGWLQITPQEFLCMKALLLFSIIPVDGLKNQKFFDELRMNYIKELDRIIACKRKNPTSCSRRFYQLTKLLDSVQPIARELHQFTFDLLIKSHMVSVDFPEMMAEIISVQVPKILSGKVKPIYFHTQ
Thyrotropin receptor (Homo sapiens), sequence (P16473 whole entry, looked up): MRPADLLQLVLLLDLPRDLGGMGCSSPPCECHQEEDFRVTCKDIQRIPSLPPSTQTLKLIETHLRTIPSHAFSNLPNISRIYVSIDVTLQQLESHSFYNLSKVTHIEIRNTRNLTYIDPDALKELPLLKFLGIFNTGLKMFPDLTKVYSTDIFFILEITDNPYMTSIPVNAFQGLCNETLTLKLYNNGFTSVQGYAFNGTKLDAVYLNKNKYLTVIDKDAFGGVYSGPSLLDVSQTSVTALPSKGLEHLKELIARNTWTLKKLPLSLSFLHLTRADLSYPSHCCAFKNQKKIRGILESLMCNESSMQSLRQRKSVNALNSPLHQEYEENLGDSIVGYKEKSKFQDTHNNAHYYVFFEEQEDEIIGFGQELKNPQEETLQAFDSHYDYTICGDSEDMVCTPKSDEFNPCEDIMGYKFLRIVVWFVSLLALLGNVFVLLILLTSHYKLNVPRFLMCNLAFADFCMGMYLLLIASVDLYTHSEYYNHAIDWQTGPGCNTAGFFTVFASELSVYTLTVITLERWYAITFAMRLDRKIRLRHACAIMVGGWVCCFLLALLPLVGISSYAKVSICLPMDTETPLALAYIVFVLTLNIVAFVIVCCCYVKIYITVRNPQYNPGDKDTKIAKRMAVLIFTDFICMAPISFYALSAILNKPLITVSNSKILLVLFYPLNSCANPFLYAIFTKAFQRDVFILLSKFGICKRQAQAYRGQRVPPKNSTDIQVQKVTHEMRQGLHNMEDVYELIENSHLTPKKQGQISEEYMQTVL

Regarding `CC1(C)[C@@H](O[C@H]2O[C@H](C(=O)O)[C@@H](O)[C@H](O)[C@H]2O[C@@H]2O[C@H](C(=O)O)[C@@H](O)[C@H](O)[C@H]2O)CC[C@]2(C)[C@H]3C(=O)C=C4[C@@H]5C[C@@](C)(C(=O)O)CC[C@]5(C)CC[C@@]4(C)[C@]3(C)CC[C@@H]12`, the Potency entry in test [1], in test [2], in test [4], in [5], in [6] and in test [7] was “inactive” in each case. Also, the Potency entry in test [8], in test [9], in test [10], in test [11], in test [12] and in test [13] was “inactive” in each case. Also, the Potency entry in test [14] and in test [15] was “inactive” throughout. In addition, in test [3], the result was inactive.
Turning to `COC(=O)OC`, the Potency result in [1], in test [2], in test [4], in [5], in test [6] and in [7] was “inactive” in each case. Moreover, the Potency entry in [8], in test [9], in test [16], in test [17], in test [10] and in test [11] was “inactive” each time. Also, the Potency entry in [12], in test [13], in [14] and in test [15] was “inactive” throughout.
With `Cc1cc(CC(=O)O)n(C)c1C(=O)c1ccc(Cl)cc1`, the Potency entry in [1], in test [2], in test [4], in test [6], in test [7] and in test [8] was “inactive” each time. Also, the Potency result in test [9], in test [16], in test [10], in test [11], in test [12] and in [13] was “inactive” throughout. The Potency result in test [14] and in [15] was “inactive” in each case. Moreover, the compound was called inactive in test [3].
As for `CCc1cccc(CC)c1N`, the Potency entry in test [1], in [18], in [19], in [4], in test [5] and in test [6] was “inactive” in each case. The Potency entry in test [7], in [8], in test [9], in [16], in test [10] and in test [11] was “inactive” each time. Moreover, the Potency entry in [12], in test [20], in test [13], in test [14] and in test [15] was “inactive” throughout.
Turning to `Nc1cccc(N)n1`, the Potency result in test [1], in test [2], in test [19], in test [4], in test [6] and in test [7] was “inactive” throughout. Further, the Potency result in test [8], in [9], in [10], in [11], in test [12] and in test [20] was “inactive” in each case. In addition, the Potency entry in test [13], in test [14] and in [15] was “inactive” throughout.
For `C=C(CC(=O)O)C(=O)O`, the Potency result in [1], in test [2], in [4], in test [5], in test [6] and in [7] was “inactive” throughout. Further, the Potency result in test [8], in test [9], in test [16], in test [17], in [10] and in test [11] was “inactive” each time. The Potency result in test [12], in test [13], in test [14] and in [15] was “inactive” throughout.
For the compound `Cc1cccc(C)c1[N+](=O)[O-]`, the Potency entry in test [1], in test [2], in test [4], in test [5], in test [6] and in test [8] was “inactive” throughout. The Potency result in test [16], in test [10], in test [11], in test [12], in test [13] and in test [14] was “inactive” in each case. Besides, the Potency entry in [15] is “inactive”. The Potency entry is “inactive and 48.6 µM (active)” in [7]; “inactive and 24.3 µM (active)” in [9].
With `OCC(O)CS` (configuration not stated), the Potency entry in test [1], in test [18], in test [19], in [4], in [6] and in [7] was “inactive” each time. In addition, the Potency result in [8], in test [9], in [16], in test [10], in test [11] and in test [12] was “inactive” in each case. The Potency entry in [20], in [13], in [14] and in test [15] was “inactive” throughout. Further, the result in [3] was inactive.
As to `CN1Cc2c(N)cccc2C(c2ccccc2)C1` (configuration not stated), the Potency result in test [1], in test [2], in test [4], in test [6], in test [7] and in [8] was “inactive” each time. The Potency result in test [9], in test [16], in test [17], in test [10], in test [11] and in test [12] was “inactive” each time. Further, the Potency result in test [13], in [14] and in test [15] was “inactive” in each case. The compound was classed as inactive in test [3].
Consider `C[n+]1ccn(CCO)c1`, for which the Potency entry in test [1], in test [4], in test [6], in test [7], in [8] and in test [9] was “inactive” in each case. The Potency result in test [16], in test [17], in test [10], in test [11], in test [12] and in test [15] was “inactive” throughout.
Take `COc1ccc2cc3[n+](cc2c1OC)CCc1cc2c(cc1-3)OCO2`: the Potency in [2] was 10.6 µM (active); in [19] it was 1.55 µM (active) and 11.9 µM (active); in test [10], 4.89 µM (active) and 8.41 µM (active); in test [11] it was 48.9 µM (active); in [15], 27.5 µM (active) and 26.6 µM (active). Also, in test [3], the call was inactive. Further, the Potency entry in test [4], in test [6], in [7], in [8], in test [9] and in test [12] was “inactive” throughout. For the same compound, in [20], the Potency result was “inactive”.
